Results: PubChem BioAssay (NCATS)
Inconclusive results are not listed. A call without a number means that no potency is given here. Unmarked numbers belong to inactive results. Active and inactive are the calls of the source. The call rests on the fitted dose curve; in most records, active means well fitted curve in the direction sought with a large enough effect; inconclusive means small, poorly fitted or top-dose-only effect, or another doubt; inactive means no such curve, though single readings can be large; an effect the other way counts as inactive or inconclusive.

Key:
[1] = Viability qHTS for spleen associated tyrosine kinase inhibitor (SYKi) naive MV4-11 cells (AID 1963823); further: nearly all actives have a fitted effect of over 40% in size
In short: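 Compounds were dispensed acoustically onto plates, MV4-11 cells (SYKi-naive) added at 500 per well, and plates incubated 72 hr at 37 C. CellTiter-Glo was added and luminescence measured after 10 min.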

[2] = Viability qHTS for spleen associated tyrosine kinase inhibitor (SYKi) drug resistant MV4-11 cells (AID 1963824); further: nearly all actives have a fitted effect of over 35% in size
In short: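 CellTiter-Glo luminescence, read 10 min after reagent addition, reports viability after a 72 hr compound exposure. Cells are an MV4-11 line made resistant to SYK inhibition, seeded at 500 per well onto compound-containing plates.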

[3] = Cellular viability qHTS for adrenocortical cancer (ACC) cell line SW-13 (AID 1963989); conditions: SW-13 ACC cells viability, CellTiter-Glo, 48 h; activity (max response): stronger effect = lower value; further: nearly all actives have a fitted effect of over 65% in size;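 on activity (max response): cells grown in serum-free medium with ITS supplement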
In short: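 48 h treatment, SW-13 in ITS/DMEM serum-free; doses up to 46 uM; readout CellTiter-Glo luminescence; curve fit four-parameter logistic.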

[4] = Cellular viability qHTS for adrenocortical cancer (ACC) cell line NCI-H295R (AID 1963990); further: nearly all actives have a fitted effect of over 60% in size
In short: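 Compound titrations (up to 46 uM final) are applied to NCI-H295R cultures for 48 h at 37C. Viable cell number is estimated by CellTiter-Glo signal, normalised to DMSO and doxorubicin controls.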
Potency means the concentration at half of the fitted maximal effect.

| SMILES | Potency [1] | Potency [2] | activity (max response) [3] [%] | Potency [4] | Potency [3] |
| --- | --- | --- | --- | --- | --- |
| CCCNC(C)C(=O)Nc1ccccc1C (stereo unspecified) | inactive | inactive | 8.91 | inactive |  |
| CCCCCCCCCCCCCCCC[N+](C)(C)CC | 299 nM (active) | 668 nM (active) |  | 7.31 µM (active) | 5.17 µM (active) |
| OC[C@H]1O[C@@H](S[C@@H]2O[C@H](CO)[C@H](O)[C@H](n3cc(-c4cccc(F)c4)nn3)[C@H]2O)[C@H](O)[C@@H](n2cc(-c3cccc(F)c3)nn2)[C@H]1O | inactive | inactive | 11.8 | inactive |  |
| COc1cc(-c2ccc(=O)[nH]n2)ccc1OC(F)F | inactive | inactive | -6.02 | inactive |  |
| Nc1ccc([N+](=O)[O-])c(C(F)(F)F)c1 | inactive | inactive | 0.003 | inactive |  |
| COc1cc(C(=S)N2CCOCC2)ccc1O | inactive | inactive | -19.3 | inactive |  |
| CCCCC(=O)OCC(=O)[C@]1(O)Cc2c(O)c3c(c(O)c2[C@@H](O[C@H]2C[C@H](NC(=O)C(F)(F)F)[C@H](O)[C@H](C)O2)C1)C(=O)c1c(OC)cccc1C3=O | 148 nM (active) | 209 nM (active) |  | 3.55 µM (active) | 2.82 µM (active) |
| CCCCC1=NC2(CCCC2)C(=O)N1Cc1ccc(-c2ccccc2-c2nn[nH]n2)cc1 | inactive | inactive | 8.5 | inactive |  |
| C#CC[C@H](c1nc2cc(Cl)ccc2c(=O)n1Nc1ccccc1)N(CCCN)C(=O)c1cccc(Cl)c1F | 164 nM (active) | 206 nM (active) |  | 3.55 µM (active) | 0.251 µM (active) |
